# PubChem BioAssay (NCATS)
# A number with no mark means an inactive call. Inconclusive results are not listed. Where a call stands in place of a potency, no number is given. Activity calls are given as the source filed them. Unless noted, calls come from the whole dose curve; as a rule, active = well fitted curve in the direction sought with a large enough effect; inconclusive = small, poorly fitted or top-dose-only effect, or another doubt; inactive = no such curve, though single readings can be large; an effect the other way counts as inactive or inconclusive.
# Legend:
# [1] = biological target: Cytochrome P450 1A2 (Homo sapiens) (UniProt P05177); assay: p450-cyp1a2 (AID 410; calls by dose curve; note: potency is the fitted concentration of half-maximal effect)
# Cytochrome P450 1A2 (Homo sapiens), sequence (P05177 whole entry, looked up): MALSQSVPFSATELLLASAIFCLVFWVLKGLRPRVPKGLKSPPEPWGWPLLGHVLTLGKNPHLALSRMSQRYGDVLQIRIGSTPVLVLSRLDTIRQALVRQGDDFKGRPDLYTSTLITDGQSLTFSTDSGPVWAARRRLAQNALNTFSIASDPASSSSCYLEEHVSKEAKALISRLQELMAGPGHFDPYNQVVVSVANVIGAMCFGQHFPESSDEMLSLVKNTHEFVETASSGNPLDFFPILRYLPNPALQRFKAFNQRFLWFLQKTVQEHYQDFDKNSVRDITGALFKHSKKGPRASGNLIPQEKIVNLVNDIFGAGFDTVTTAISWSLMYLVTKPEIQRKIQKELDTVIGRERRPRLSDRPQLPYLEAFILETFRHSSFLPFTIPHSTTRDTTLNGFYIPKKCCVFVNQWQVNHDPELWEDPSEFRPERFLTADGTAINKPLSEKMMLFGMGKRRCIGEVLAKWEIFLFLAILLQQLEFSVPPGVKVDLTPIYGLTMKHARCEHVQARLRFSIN
# Procedure, shortened: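 20nM CYP1A2, 100uM Luciferin-ME (=Km), 100mM KPO4; cpd 10 min RT; +NADPH regen, 60 min RT; stop/detect 20 min; luminescence. Normalized to furafylline 57 uM = full inhibition.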
# [2] = biological target: Glucocorticoid receptor (Homo sapiens) (UniProt P04150); assay: GR-GFP Redistribution (AID 450;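 active = compounds whose dose series gives a full or clear partial fitted curve of increased nuclear translocation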; note: potency is the fitted concentration of half-maximal effect)
# Glucocorticoid receptor (Homo sapiens), sequence (P04150 whole entry, looked up, the tested form may be a part): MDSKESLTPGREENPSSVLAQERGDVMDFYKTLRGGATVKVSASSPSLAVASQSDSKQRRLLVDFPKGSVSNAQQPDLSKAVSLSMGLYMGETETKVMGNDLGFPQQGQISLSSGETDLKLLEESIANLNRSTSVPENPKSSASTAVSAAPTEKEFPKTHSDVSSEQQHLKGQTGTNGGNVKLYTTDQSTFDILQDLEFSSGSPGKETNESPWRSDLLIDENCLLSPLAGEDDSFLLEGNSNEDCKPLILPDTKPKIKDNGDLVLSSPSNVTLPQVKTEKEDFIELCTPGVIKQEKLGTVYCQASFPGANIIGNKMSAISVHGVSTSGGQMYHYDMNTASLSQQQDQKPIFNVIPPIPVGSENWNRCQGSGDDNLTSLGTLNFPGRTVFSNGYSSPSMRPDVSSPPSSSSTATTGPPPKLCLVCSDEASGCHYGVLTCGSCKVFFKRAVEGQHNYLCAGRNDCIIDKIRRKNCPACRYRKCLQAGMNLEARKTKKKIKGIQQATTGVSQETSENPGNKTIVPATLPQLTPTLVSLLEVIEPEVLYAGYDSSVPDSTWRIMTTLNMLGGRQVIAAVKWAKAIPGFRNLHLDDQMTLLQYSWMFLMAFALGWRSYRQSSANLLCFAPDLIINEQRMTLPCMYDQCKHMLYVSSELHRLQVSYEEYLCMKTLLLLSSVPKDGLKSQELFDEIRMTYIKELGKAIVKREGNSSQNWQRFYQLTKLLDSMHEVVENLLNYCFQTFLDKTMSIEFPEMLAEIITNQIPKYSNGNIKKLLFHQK
# [3] = biological target: Glucocorticoid receptor (Homo sapiens) (UniProt P04150); assay: GR-EFC Redistribution (AID 451; calls by dose curve; note: potency is the fitted concentration of half-maximal effect); settings: CHO-K1 GR-EFC translocation, beta-gal luminescence, 2 h
# Procedure, shortened: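 CHO-K1 cells stably expressing nuclear-localized β-gal enzyme acceptor and GR fused C-terminally to the enzyme donor fragment; ligand-driven nuclear translocation restores β-gal by complementation. Compounds titrated up to 46 uM final, 2 h at 37 °C; luminescence read.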
# [4] = biological target: Mitogen-activated protein kinase 10 (Mus musculus) (UniProt Q61831); assay: JNK3 AlphaScreen Assay (AID 530; active = well fitted curve in either direction with a large enough effect, not every such curve was filed as active;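 note: kinase came from lysate of stimulated human HepG2 cells; signal reports phosphorylation of biotinylated GST-cJun 1-79 at Ser73 with 10 µM ATP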)
# Procedure, shortened: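 Biotinylated GST-cJun(1-79) served as substrate for JNK3 in HepG2 lysates stimulated with IL-1beta and TNF-alpha. ATP was 10 uM final, pH 7.6. Ser73 phosphorylation was quantified by AlphaScreen (680 nm excitation).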
# [5] = biological target: ATP-dependent 6-phosphofructokinase (Trypanosoma brucei brucei) (UniProt O15648); assay: qHTS Assay to Find Inhibitors of T. brucei phosphofructokinase: hit validation (AID 492961);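 note: luminescence reports ADP formed as PFK phosphorylates fructose-6-phosphate with ATP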
# ATP-dependent 6-phosphofructokinase (Trypanosoma brucei brucei), sequence (O15648 whole entry, looked up): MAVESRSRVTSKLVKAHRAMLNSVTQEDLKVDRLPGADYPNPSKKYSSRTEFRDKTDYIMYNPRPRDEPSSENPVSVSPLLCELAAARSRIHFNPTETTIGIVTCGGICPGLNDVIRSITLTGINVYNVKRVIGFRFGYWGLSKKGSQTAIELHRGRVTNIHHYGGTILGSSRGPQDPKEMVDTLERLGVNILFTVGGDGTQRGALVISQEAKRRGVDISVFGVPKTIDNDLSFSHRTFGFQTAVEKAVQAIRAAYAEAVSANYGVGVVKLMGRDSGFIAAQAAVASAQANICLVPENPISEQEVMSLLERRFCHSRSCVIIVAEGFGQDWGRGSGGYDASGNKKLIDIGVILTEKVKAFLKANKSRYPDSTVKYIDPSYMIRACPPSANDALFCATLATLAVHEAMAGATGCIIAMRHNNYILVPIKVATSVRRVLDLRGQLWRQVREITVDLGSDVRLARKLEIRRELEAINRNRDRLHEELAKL
# Procedure, shortened: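 PFK 1.25 nM, F6P 0.5 mM, ATP 0.1 mM, MgCl2 5 mM, 0.1 M TEA pH 8.0, Tween20 0.01%, BSA 0.1%; 45 min RT. ADP-Glo two-step detection, luminescence. qHTS titration; curve fitting with curve-class categorization.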
# [6] = biological target: DNA dC->dU-editing enzyme APOBEC-3G (Homo sapiens) (UniProt Q9HC16); assay: qHTS for inhibitors of Vif-A3G interactions: Validation (AID 588379)
# DNA dC->dU-editing enzyme APOBEC-3G (Homo sapiens), sequence (Q9HC16 whole entry, looked up): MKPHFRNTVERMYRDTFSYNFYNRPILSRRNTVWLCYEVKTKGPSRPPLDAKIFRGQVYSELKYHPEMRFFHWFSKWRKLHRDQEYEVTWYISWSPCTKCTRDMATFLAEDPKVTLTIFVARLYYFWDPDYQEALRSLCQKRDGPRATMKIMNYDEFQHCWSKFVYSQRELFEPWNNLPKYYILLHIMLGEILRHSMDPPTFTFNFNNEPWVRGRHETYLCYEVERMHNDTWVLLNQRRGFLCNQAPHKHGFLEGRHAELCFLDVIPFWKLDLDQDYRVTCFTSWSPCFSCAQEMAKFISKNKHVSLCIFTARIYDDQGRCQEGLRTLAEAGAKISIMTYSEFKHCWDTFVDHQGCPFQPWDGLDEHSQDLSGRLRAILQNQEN
# Procedure, shortened: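 Yellow fluorescence (Ex 488, Em 500-530) of Vif-coexpressing HeLa A3G-eYFP cells, scanned by Acumen cytometer, reports blocked A3G degradation. Cells plated at 700/well overnight at 37 deg C before compound addition, then a further overnight compound incubation at 37 deg C.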
# [7] = biological target: Luciferin 4-monooxygenase (Photinus pyralis) (UniProt P08659); assay: Biochemical firefly luciferase enzyme assay for NPC (AID 624030);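 note: purified P. pyralis luciferase at 10 nM with luciferin and ATP substrate; nearly all actives have a fitted effect of over 70% in size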
# Luciferin 4-monooxygenase (Photinus pyralis), sequence (P08659 whole entry, looked up): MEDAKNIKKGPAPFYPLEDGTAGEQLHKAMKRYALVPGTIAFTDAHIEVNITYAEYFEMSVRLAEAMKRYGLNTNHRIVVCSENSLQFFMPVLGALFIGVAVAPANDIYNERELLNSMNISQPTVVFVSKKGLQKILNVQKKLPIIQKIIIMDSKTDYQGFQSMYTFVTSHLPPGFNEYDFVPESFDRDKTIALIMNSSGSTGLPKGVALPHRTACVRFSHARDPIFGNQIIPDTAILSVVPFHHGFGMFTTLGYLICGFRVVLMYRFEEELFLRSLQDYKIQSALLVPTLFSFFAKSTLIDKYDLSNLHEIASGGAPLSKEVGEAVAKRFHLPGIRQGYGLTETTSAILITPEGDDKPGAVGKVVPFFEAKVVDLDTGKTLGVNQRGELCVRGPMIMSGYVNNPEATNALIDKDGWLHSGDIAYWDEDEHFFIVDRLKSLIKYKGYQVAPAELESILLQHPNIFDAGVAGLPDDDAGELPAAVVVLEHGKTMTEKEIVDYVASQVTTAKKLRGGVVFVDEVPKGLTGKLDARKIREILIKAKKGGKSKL
# Procedure, shortened: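 Counter-screen for direct inhibition of the luciferase enzyme by approved-drug library compounds, run at 10 nM enzyme in 50 mM Tris acetate (final). Luminescence was read within 5 min of enzyme-buffer addition and normalized to PTC124 versus DMSO (0%).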
# [8] = S16 Schwann cell PMP22 intronic element firefly luciferase assay (AID 624032); note: nearly all actives have a fitted effect of over 30% in size
# Procedure, shortened: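 Rat S16 Schwann cells stably carrying a PMP22 intronic element-driven Fluc reporter were seeded overnight, then exposed to compounds for 24 h at 37 °C. Luminescence was normalized to PTC124 (positive control) and DMSO (0% activity).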
# 7G8 = assay: qHTS profiling for inhibitors of Plasmodium falciparum proliferation (AID 504749); note: nearly all actives have a fitted effect of over 60% in size; note: potency is the fitted concentration of half-maximal effect; settings: P. falciparum in erythrocytes, SYBR Green DNA, 72 h; series mostly up to 28.7 µM
# Procedure, shortened: (§1)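 Fluorescence of SYBR Green-bound parasite DNA, read at 485/535 nm, served as the growth measure. Infected erythrocytes were cultured with compound 72 h; artemisinin (0.29 uM) and DMSO wells defined the normalization range.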
# AA1029 = assay: as above; settings: P. falciparum in erythrocytes, SYBR Green DNA, 72 h; series mostly up to 28.7 µM
# Procedure, shortened: as §1
# ATS95 = assay: as above; settings: P. falciparum in erythrocytes, SYBR Green DNA, 72 h; series mostly up to 28.7 µM
# Procedure, shortened: as §1
# C2A = assay: as above; settings: P. falciparum in erythrocytes, SYBR Green DNA, 72 h; series mostly up to 28.7 µM
# Procedure, shortened: as §1
# CP252 = assay: as above; settings: P. falciparum in erythrocytes, SYBR Green DNA, 72 h; series mostly up to 28.7 µM
# Procedure, shortened: as §1
# CP262 = assay: as above; settings: P. falciparum in erythrocytes, SYBR Green DNA, 72 h; series mostly up to 28.7 µM
# Procedure, shortened: as §1
# ECU = assay: as above; settings: P. falciparum in erythrocytes, SYBR Green DNA, 72 h; series mostly up to 28.7 µM
# Procedure, shortened: as §1
# JCK = assay: as above; settings: P. falciparum in erythrocytes, SYBR Green DNA, 72 h; series mostly up to 28.7 µM
# Procedure, shortened: as §1
# PAD = assay: as above; settings: P. falciparum in erythrocytes, SYBR Green DNA, 72 h; series mostly up to 28.7 µM
# Procedure, shortened: as §1
# PC15 = assay: as above; settings: P. falciparum in erythrocytes, SYBR Green DNA, 72 h; series mostly up to 28.7 µM
# Procedure, shortened: as §1
# PC49 = assay: as above; settings: P. falciparum in erythrocytes, SYBR Green DNA, 72 h; series mostly up to 28.7 µM
# Procedure, shortened: as §1
# SC27B = assay: as above; settings: P. falciparum in erythrocytes, SYBR Green DNA, 72 h; series mostly up to 28.7 µM
# Procedure, shortened: as §1
# TAB113 = assay: as above; settings: P. falciparum in erythrocytes, SYBR Green DNA, 72 h; series mostly up to 28.7 µM
# Procedure, shortened: as §1
# [9] = AP1 Signaling Pathway (AID 357; active = well fitted curve in either direction with a large enough effect, not every such curve was filed as active;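 note: ME-180 reporter cells stimulated with EGF at its EC50 level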); settings: ME-180 AP-1-bla reporter, EGF-induced, beta-lactamase ratio, 5 h; at 17.2 µM (top of the series) unless noted
# Procedure, shortened: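 Beta-lactamase reporter under AP-1 response element, ME-180 background. Stimulus: EC50 EGF. Compound exposure 5 h, 37 °C. Detection: CCF4, 2.5 h RT, 460/530 nm. Values: AC50 from titration.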
# [10] = qHTS Assay for Identification of Small Molecule Agonists for Hypoxia Response Element Signaling Pathway (AID 914; active = well fitted activation curve with a large enough effect in the signal ratio, with a control signal flat, not every such curve was filed as active; the % refers to the signal ratio; note: potency is the fitted concentration of half-maximal effect); settings: ME-180 HRE-bla reporter, beta-lactamase ratio, CoCl2, 17 h; activation: hits give high values
# Procedure, shortened: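 ME-180 cells carrying an HRE-driven beta-lactamase reporter were treated with compounds in a titration series plus an EC50 level of CoCl2 for 17 h at 37 degrees Celsius; CCF4 readout as the 460nm/530nm ratio gave AC50 values.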
smiles,measurement,setting,value
CNc1cc(OC)c(C(=O)N[C@@H]2CCN(Cc3ccccc3)[C@H]2C)cc1Cl,Potency,[1],31.6 µM (active)
same,Potency,[2],> 46 µM
same,Potency,[3],> 46 µM
same,Potency,[4],inactive
same,Potency,[5],inactive
same,outcome,[6],inactive
same,Potency,[7],inactive
same,Potency,[8],inactive
same,Potency,7G8,6.31 µM (active)
same,Potency,AA1029,14.1 µM (active)
same,Potency,ATS95,inactive
same,Potency,C2A,inactive
same,Potency,CP252,inactive
same,Potency,CP262,inactive
same,Potency,ECU,inactive
same,Potency,JCK,inactive
same,Potency,PAD,inactive
same,Potency,PC15,inactive
same,Potency,PC49,inactive
same,Potency,SC27B,inactive
same,Potency,TAB113,inactive
CCNC(=O)c1cc2c(=O)n3cccc(C)c3nc2n(CCc2ccccc2)c1=N,"activity change, negative = inhibition",[9],20.4%
same,Potency,[2],> 20.6 µM
same,Potency,[10],10 µM (active)
